Source: PubChem BioAssay AID1159580 (chemical genetic matrix, 2015)
Several values for one entry are separate records, joined by “and”; a condition that tells them apart may be missing. Equal values may be shown once. The campaign covered roughly 5,500 compounds. About 2,000 (36%) were called active. About 18% were inconclusive and are not listed. No stated cut-off is given here; in the data, active means normalized growth mostly below about 0.91 (no sharp cut-off); inconclusive means no clear call, values can overlap the other calls; inactive means mostly above about 0.92. Some of the results follow.

Experiment: chemical genetic growth profiling, strain panel (AID 1159580);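 further: tested at 20 µM; growth read once vehicle control cultures reached saturation at 30 °C; 1 = growth at the plate median or of vehicle wells; lower values mean less growth of the strain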
Conditions: S. cerevisiae deletion strains, growth OD

Measured: normalized growth

NC[C@@H]1O[C@H](O[C@@H]2[C@@H](CO)OC(O[C@@H]3[C@@H](O)[C@H](N)C[C@H](N)[C@H]3O[C@H]3O[C@H](CO)[C@@H](O)[C@H](O)[C@H]3N)[C@@H]2O)[C@H](N)[C@@H](O)[C@@H]1O (stereo partly drawn)
inactive: locus YAL021C, strain ccr4, active compounds read low 0.996 | locus YAL026C, strain drs2, active compounds read low 0.992 | locus YAL030W, strain snc1, active compounds read low 0.995 | locus YBL061C, strain skt5, active compounds read low 0.995 | locus YBR009C, strain hhf1, active compounds read low 0.986 | locus YBR021W, strain FUR4, active compounds read low 1.03 | locus YBR023C, strain chs3, active compounds read low 0.999 | locus YBR171W, strain sec66, active compounds read low 0.973 | locus YBR229C, strain ROT2, active compounds read low 0.96 | locus YBR231C, strain swc5, active compounds read low 0.992 | locus YBR279W, strain paf1, active compounds read low 0.992 | locus YCL011C, strain gbp2, active compounds read low 0.985 | locus YCL016C, strain dcc1, active compounds read low 0.988 | locus YCL029C, strain bik1, active compounds read low 1 | locus YCL061C, strain MRC1, active compounds read low 0.953 | locus YCL069W, strain vba3, active compounds read low 0.992 | locus YCR088W, strain abp1, active compounds read low 0.997 | locus YDL005C, strain med2, active compounds read low 0.992 | locus YDL035C, strain GPR1, active compounds read low 0.996 | locus YDL040C, strain nat1, active compounds read low 0.984 | locus YDL074C, strain BRE1, active compounds read low 0.961 | locus YDL101C, strain DUN1, active compounds read low 0.98 | locus YDL134C, strain PPH21, active compounds read low 1.01 | locus YDL185W, strain tfp1, active compounds read low 0.982 | locus YDL192W, strain arf1, active compounds read low 0.991 | locus YDR001C, strain nth1, active compounds read low 0.995 | locus YDR069C, strain doa4, active compounds read low 0.994 | locus YDR101C, strain arx1, active compounds read low 0.985 | locus YDR137W, strain rgp1, active compounds read low 1.01 | locus YDR159W, strain sac3, active compounds read low 0.966 | locus YDR162C, strain NBP2, active compounds read low 0.998 | locus YDR195W, strain ref2 0.981 | locus YDR297W, strain sur2, active compounds read low 0.992 | locus YDR318W, strain mcm21, active compounds read low 1 | locus YDR334W, strain swr1, active compounds read low 0.989 | locus YDR335W, strain msn5, active compounds read low 0.998 | locus YDR388W, active compounds read low 0.992 | locus YDR392W, strain spt3, active compounds read low 0.974 | locus YDR502C, strain sam2, active compounds read low 0.988 | locus YEL003W, strain gim4, active compounds read low 0.986 | locus YEL037C, strain rad23, active compounds read low 0.977 | locus YEL061C, strain CIN8 (second series), active compounds read low 0.988 | locus YEL061C, strain CIN8, active compounds read low 0.985 | locus YER015W, strain faa2, active compounds read low 0.995 | locus YER016W, strain bim1, active compounds read low 0.989 | locus YER110C, active compounds read low 0.994 | locus YER111C, strain swi4, active compounds read low 0.988 | locus YER155C, strain BEM2 (second series), active compounds read low 0.985 | locus YER155C, strain BEM2, active compounds read low 1 | locus YER167W, strain BCK2, active compounds read low 1.01 | locus YFR010W, strain ubp6, active compounds read low 0.996 | locus YGL078C, strain dbp3, active compounds read low 0.995 | locus YGL086W, strain mad1, active compounds read low 0.983 | locus YGL167C, strain pmr1, active compounds read low 1 | locus YGL173C, strain kem1, active compounds read low 0.984 | locus YGL227W, strain vid30, active compounds read low 0.999 | locus YGL240W, strain doc1, active compounds read low 0.991 | locus YGL248W, strain PDE1, active compounds read low 0.969 | locus YGL253W, strain hxk2, active compounds read low 0.988 | locus YGR078C, strain PAC10, active compounds read low 0.968 | locus YGR135W, strain pre9, active compounds read low 1.05 | locus YGR229C, strain SMI1, active compounds read low 1 | locus YGR252W, strain gcn5, active compounds read low 1.02 | locus YHR013C, strain ard1, active compounds read low 0.988 | locus YHR027C, strain rpn1, active compounds read low 0.999 | locus YHR030C, strain SLT2, active compounds read low 1 and 0.966 | locus YHR079C, strain IRE1 (second series), active compounds read low 0.993 | locus YHR079C, strain IRE1, active compounds read low 0.974 | locus YHR094C, strain hxt1, active compounds read low 0.997 | locus YHR129C, strain ARP1, active compounds read low 1 | locus YHR142W, strain chs7, active compounds read low 0.983 | locus YHR200W, strain rpn10, active compounds read low 0.993 | locus YIL066C, strain RNR3, active compounds read low 0.969 | locus YIL073C, strain SPO22, active compounds read low 1.07 | locus YIL125W, strain kgd1, active compounds read low 0.992 | locus YIR030C, strain dcg1, active compounds read low 0.993 | locus YJL092W, strain hpr5, active compounds read low 0.993 | locus YJL095W, strain BCK1 (second series), active compounds read low 0.992 | locus YJL095W, strain BCK1, active compounds read low 0.959 and 0.976 | locus YJL115W, strain asf1, active compounds read low 0.984 | locus YJL129C, strain trk1, active compounds read low 0.977 | locus YJL134W, strain LCB3, active compounds read low 0.999 | locus YJL154C, strain vps35, active compounds read low 0.987 | locus YJL164C, strain tpk1, active compounds read low 0.948 | locus YJL166W, strain qcr8, active compounds read low 0.986 | locus YJL168C, strain set2, active compounds read low 0.987 | locus YJL187C, strain SWE1 (second series), active compounds read low 0.954 | locus YJL187C, strain SWE1, active compounds read low 0.992
